# ± gives the standard deviation of the averaged measurements. Of roughly 6,500 targets only a part is listed; those with the largest changes were picked by preference.
# Compound: Nc1ncnc2c1ncn2[C@@H]1O[C@H](COP(=O)(O)OP(=O)(O)OP(=O)(O)O)[C@@H](O)[C@H]1O [adenosine triphosphate]
# Assay: NP40-soluble protein abundance relative to vehicle (solubility fold change) (ratio); higher = more soluble protein in presence of ATP
# Outline: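 Each value is a fold change relative to the detergent-processed vehicle, calculated per replicate from vsn-normalised intensities. Jurkat crude lysate received eight concentrations (0.1 to 10 mM) for 10 min at room temperature and 3 min at 37 °C, then was solubilised in 0.8% NP40 with benzonase (60 min, 4 °C). The ultracentrifuged supernatant was TMT-labelled and run by LC-MS/MS in three independent experiments.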
# Chain of UniProt O96028 (O96028 whole entry): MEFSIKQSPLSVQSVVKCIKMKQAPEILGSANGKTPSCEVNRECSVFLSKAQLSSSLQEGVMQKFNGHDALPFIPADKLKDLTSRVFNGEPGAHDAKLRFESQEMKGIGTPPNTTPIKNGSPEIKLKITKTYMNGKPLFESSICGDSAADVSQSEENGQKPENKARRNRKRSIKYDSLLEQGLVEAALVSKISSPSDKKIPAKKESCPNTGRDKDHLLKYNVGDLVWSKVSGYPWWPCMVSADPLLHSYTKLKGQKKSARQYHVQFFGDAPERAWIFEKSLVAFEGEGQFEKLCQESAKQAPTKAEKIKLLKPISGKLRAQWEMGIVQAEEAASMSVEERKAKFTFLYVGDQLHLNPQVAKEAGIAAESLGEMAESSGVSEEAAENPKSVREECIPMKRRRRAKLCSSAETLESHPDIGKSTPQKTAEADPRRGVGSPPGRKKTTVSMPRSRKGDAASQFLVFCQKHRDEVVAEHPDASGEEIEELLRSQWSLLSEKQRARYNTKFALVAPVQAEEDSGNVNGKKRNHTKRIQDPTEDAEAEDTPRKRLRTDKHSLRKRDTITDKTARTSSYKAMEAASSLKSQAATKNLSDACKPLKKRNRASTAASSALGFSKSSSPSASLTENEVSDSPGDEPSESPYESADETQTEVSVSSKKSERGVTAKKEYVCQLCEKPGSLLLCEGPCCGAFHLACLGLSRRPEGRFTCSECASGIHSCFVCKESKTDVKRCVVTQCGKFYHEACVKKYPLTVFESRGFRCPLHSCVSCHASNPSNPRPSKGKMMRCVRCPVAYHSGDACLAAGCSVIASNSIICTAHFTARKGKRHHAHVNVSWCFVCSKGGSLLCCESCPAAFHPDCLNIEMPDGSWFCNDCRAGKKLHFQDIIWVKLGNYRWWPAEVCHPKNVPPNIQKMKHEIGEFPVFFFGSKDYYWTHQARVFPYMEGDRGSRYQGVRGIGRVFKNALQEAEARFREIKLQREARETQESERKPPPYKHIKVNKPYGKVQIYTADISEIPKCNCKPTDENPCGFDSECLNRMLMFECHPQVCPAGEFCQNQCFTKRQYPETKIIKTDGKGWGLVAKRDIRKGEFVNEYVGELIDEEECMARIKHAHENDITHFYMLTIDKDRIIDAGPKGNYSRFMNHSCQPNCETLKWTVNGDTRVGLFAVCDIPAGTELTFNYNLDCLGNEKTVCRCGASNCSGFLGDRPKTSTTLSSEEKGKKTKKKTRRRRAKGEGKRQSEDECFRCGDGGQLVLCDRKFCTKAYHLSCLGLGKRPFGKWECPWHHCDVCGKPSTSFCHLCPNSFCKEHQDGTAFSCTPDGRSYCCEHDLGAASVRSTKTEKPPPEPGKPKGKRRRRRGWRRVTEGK
# Chain of UniProt P18846 (P18846 whole entry): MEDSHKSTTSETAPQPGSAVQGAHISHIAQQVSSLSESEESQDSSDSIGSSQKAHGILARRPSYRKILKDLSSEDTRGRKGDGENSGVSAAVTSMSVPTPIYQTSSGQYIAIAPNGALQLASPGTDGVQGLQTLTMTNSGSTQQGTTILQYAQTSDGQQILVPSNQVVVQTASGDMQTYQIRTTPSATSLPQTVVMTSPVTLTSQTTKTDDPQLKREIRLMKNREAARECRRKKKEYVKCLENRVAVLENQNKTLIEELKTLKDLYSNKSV
# Chain of UniProt P06493 (P06493 whole entry, looked up): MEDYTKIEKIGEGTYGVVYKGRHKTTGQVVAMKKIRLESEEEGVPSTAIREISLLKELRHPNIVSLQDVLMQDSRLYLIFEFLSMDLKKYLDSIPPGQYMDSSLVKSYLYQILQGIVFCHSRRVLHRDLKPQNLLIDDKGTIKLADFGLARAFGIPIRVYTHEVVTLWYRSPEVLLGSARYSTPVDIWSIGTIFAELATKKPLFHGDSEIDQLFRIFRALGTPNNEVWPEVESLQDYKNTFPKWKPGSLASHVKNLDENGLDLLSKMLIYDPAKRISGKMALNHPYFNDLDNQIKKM
Target,NP40-soluble protein abundance (concentration: 1mM),NP40-soluble protein abundance (concentration: 2mM),NP40-soluble protein abundance (concentration: 4mM),NP40-soluble protein abundance (concentration: 6mM),NP40-soluble protein abundance (concentration: 8mM),NP40-soluble protein abundance (concentration: 10mM)
UniProt O96028|O96028-3|O96028-5,1.31 ± 0.054,1.45 ± 0.072,1.54 ± 0.11,1.62 ± 0.12,1.62 ± 0.12,1.74 ± 0.18
UniProt P06493,1.05 ± 0.054,1.06 ± 0.053,1.03 ± 0.063,1.03 ± 0.1,1.05 ± 0.058,1.05 ± 0.015
ATF1 (UniProt P18846),0.986 ± 0.2,0.951 ± 0.033,1.02 ± 0.14,0.999 ± 0.054,0.97 ± 0.074,0.917 ± 0.068
